Laboratory results reported in the supplement of paper PMC9177965.
Several values for one entry are separate records, joined by “and”; a condition that tells them apart may be missing. Equal entries are not always repeated.

These molecules were tested on HT29 RNF43 G659fs (RNF43 659mut, CRISPR-edited) (assay: cell viability activity relative to DMSO (negative = inhibition); higher = more viable cells (less growth inhibition)). Conditions: 5 µM; 96 h.
Description: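 Broad Repurposing Library primary screen at a single dose of 5 uM. HT29 sg-Ctrl and HT29 RNF43 G659fs CRISPR-edited isogenic cells were seeded at 2500 cells/well in 384-well plates in duplicate and treated for 96 h. Viability was read by CellTiter-Glo and reported as % activity relative to DMSO, with MG132 as the positive control (negative = growth inhibition).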

Row | SMILES | cell viability activity
1 | CC(C)c1ccc(C(=O)N=C(N)N)cc1S(C)(=O)=O | -25.7%
2 | CS[C@H]1SC[C@H]2C(=O)N(C)[C@@H](C(C)C)C(=O)OC[C@@H](NC(=O)c3cnc4ccccc4n3)C(=O)N[C@@H](C)C(=O)N(C)[C@@H]1C(=O)N(C)[C@@H](C(C)C)C(=O)OC[C@@H](NC(=O)c1cnc3ccccc3n1)C(=O)N[C@@H](C)C(=O)N2C | -88%
3 | CN[C@H]1CN(c2ccc3c(=O)c(C(=O)O)cn(-c4nccs4)c3n2)C[C@@H]1OC | -60.3%
4 | CC[C@@]1(O)C(=O)OCc2c1cc1n(c2=O)Cc2c-1nc1cc(F)c(C)c3c1c2[C@@H](N)CC3 | -91.7%
5 | Cc1cccc(/C=N/Nc2cc(N3CCOCC3)nc(OCCc3ccccn3)n2)c1 | -66%
6 | CNc1ncc2cc(-c3cc(NC(=O)NCCC(C)(C)C)c(F)cc3C)c(C)nc2n1 | -69%
7 | CC(C)NC[C@@H](C(=O)N1CCN(c2ncnc3c2[C@H](C)C[C@H]3O)CC1)c1ccc(Cl)cc1 | -53.6%
8 | COc1cccc2c1C(=O)c1c(O)c3c(c(O)c1C2=O)C[C@@](O)(C(=O)CO)C[C@@H]3O[C@H]1C[C@H](N)[C@@H](O)[C@H](C)O1 | -93.5%
9 | CC(C)Oc1ccc(C(=O)N[C@H](CNC(=O)CN(C)C)Cc2ccc(-c3cn4cccc([C@H](C)O)c4n3)cc2)cc1Cl | -54.6%
10 | CC(C)NCCCn1c(Sc2cc3c(cc2I)OCO3)nc2c(N)ncnc21 | -87%
11 | O=C(NNc1nc2cc(F)ccc2n2cccc12)c1cnccn1 | -82.8%
12 | CCc1nc(C(N)=O)c(Nc2ccc(N3CCC(N4CCN(C)CC4)CC3)c(OC)c2)nc1NC1CCOCC1 | -46.8%
13 | COc1cc(OCc2cccc(-c3ccccc3)c2C)cc(OC)c1CN1CCCC[C@H]1C(=O)O | -24.2%
14 | CCCCc1ccc2[nH]c(NC(=O)OC)nc2c1 | -66.1%
15 | C[n+]1cc2c3c(ccc2c2ccc4cc5c(cc4c21)OCO5)OCO3 | -97.3%
16 | COc1cc2ncnc(Nc3ccc(F)c(Cl)c3)c2cc1NC(=O)/C=C/CN1CCCCC1 | -93.1%
17 | CO[C@@H](C)Cn1c(=O)n(C)c2cnc3ccc(-c4cncc(C(C)(C)O)c4)cc3c21 | -81.7%
18 | N[C@@H](Cn1ccc(=O)n(Cc2ccccc2C(=O)O)c1=O)C(=O)O | -36.8%

Row | SMILES | cell viability activity
19 | CCCCCCCCc1ccc(CCC(N)(CO)CO)cc1 | -97.8%
20 | COc1ccc2c(c1)c(C1=C(c3c[nH]c4ccccc34)C(=O)NC1=O)cn2CCCN(C)C | -75.2%
21 | C=C1C(=O)CC2CC3OC3(C)CCC3OC3(C)C[C@H](OC(C)=O)C1C2(C)C (stereo not given in full) | -28.6%
22 | O=C(NOCC(O)CO)c1cc(Br)c(F)c(F)c1Nc1ccc(I)cc1F (stereo not given) | -75.8%
23 | Nc1ncn([C@@H]2O[C@H](CO)[C@@H](O)[C@H]2O)c(=O)n1 | -24.4%
24 | CN(NC(=O)CC(=O)NN(C)C(=S)c1ccccc1)C(=S)c1ccccc1 | -30.6%
25 | C[C@H]1O[C@@H](O[C@H]2CC[C@@]3(C)[C@H](CC[C@@H]4[C@@H]3C[C@@H](O)[C@]3(C)[C@@H](C5=CC(=O)OC5)CC[C@]43O)C2)C[C@H](O)[C@@H]1O[C@H]1C[C@H](O)[C@H](O[C@H]2C[C@H](O)[C@H](O[C@@H]3O[C@H](CO)[C@@H](O)[C@H](O)[C@H]3O)[C@@H](C)O2)[C@@H](C)O1 | -90.5%
26 | CNC(=O)CN1CCC(Oc2cc3c(Nc4cccc(Cl)c4F)ncnc3cc2OC)CC1 | -41.9%
27 | CN(C)CCOc1ccc(-c2nc(-c3ccncc3)c(-c3ccc4c(c3)CC/C4=N\O)[nH]2)cc1 | -44.3%
28 | CCn1cc(-c2ccnc3[nH]c(-c4cccc(CN(C)C)c4)cc23)c(-c2ccc(NC(=O)N(C)C)cc2)n1 | -84.6%
29 | CC(NCCC(c1ccccc1)c1ccccc1)c1ccccc1 (stereo not given) | -64.5%
30 | O=C1NC(=O)[C@@H](c2cn3c4c(cccc24)CCC3)[C@@H]1c1c[nH]c2ccccc12 | -50.8%
31 | N#Cc1ccc(COC[C@H]2O[C@@H](n3c(NCc4ccc(Cl)c(Cl)c4)nc4c(N)ncnc43)[C@H](O)[C@@H]2O)cc1 | -24.9%
32 | CC(C)c1cc(-c2n[nH]c(=O)n2-c2ccc3c(ccn3C)c2)c(O)cc1O | -87.1%
33 | CO[C@H]1/C=C\C=C(/C)C(=O)NC2=CC(=O)C(NCCN(C)C)=C(C[C@@H](C)C[C@H](OC)[C@H](O)[C@@H](C)/C=C(\C)[C@@H]1OC(N)=O)C2=O | -93.9% and -91.4%
34 | C=CCCCCCCCCC(=O)O | -66.5%
35 | O=C(NC1CCNCC1)c1n[nH]cc1NC(=O)c1c(Cl)cccc1Cl | -82.8%
